Experimental data taken from the supplement of paper PMC11732987, “Enantioselective OTUD7B fragment discovery through chemoproteomics screening and high-throughput optimisation” (Communications Chemistry, 2025).

Legend:
Assay in all cases: log2 ratio of Biotin-Ahx-Ub-VS probe labelling (fragment/DMSO); higher = less target engagement (more negative = stronger competition), active = hit call of the paper (q ≤ 0.05, log2 ratio ≤ -1)
Conditions in all cases: compound concentration: 200 uM; treatment time: 3 h
USP42 = target: T1, USP42 (UniProt Q9H9J4)
T1 sequence (whole entry): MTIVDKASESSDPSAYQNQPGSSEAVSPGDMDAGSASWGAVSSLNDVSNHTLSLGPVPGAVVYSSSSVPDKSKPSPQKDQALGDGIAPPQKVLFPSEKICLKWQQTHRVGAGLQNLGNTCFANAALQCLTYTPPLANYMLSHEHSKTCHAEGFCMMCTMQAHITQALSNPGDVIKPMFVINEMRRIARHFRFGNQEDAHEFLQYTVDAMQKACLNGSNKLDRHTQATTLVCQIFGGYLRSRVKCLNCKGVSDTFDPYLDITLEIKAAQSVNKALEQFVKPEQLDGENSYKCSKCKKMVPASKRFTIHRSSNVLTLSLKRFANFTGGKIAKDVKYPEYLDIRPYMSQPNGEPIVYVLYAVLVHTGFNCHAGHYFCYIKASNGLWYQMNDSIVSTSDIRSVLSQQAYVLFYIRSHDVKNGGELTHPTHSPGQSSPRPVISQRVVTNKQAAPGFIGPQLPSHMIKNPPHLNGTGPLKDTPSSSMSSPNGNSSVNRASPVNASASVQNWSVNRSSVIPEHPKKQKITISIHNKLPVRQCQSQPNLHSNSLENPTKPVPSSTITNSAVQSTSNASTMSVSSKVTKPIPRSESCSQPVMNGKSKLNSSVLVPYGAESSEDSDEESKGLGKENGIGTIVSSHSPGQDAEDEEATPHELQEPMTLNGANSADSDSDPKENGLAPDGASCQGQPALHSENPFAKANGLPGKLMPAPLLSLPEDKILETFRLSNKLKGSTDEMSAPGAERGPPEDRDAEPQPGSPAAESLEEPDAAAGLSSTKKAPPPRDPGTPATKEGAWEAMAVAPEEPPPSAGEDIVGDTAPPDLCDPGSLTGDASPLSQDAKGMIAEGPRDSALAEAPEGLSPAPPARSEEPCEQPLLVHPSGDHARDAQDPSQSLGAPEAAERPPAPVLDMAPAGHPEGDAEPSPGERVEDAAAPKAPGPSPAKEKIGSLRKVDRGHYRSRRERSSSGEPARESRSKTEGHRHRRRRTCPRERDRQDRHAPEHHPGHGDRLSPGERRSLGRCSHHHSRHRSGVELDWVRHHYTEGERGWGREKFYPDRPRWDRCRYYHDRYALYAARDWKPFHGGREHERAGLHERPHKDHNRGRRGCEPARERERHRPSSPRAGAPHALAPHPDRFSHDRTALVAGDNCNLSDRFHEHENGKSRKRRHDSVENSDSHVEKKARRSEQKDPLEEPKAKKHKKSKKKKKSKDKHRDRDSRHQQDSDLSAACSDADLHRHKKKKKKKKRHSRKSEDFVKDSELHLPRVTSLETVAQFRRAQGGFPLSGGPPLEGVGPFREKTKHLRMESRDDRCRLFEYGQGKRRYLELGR
Procedure, shortened: (§1)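 The table lists average log2 ratios of fragment over vehicle, from an unpaired t-test on global-median-normalised Spectronaut label-free quantities. Proteins with ≥2 unique peptides were used. Samples were HEK293T lysate (495 µg) treated in triplicate with fragment at 200 µM or vehicle for 3 h, then with Biotin-Ahx-Ub-VS (0.5 µM final) for 1 h, with labelled DUBs NeutrAvidin-enriched and run by diaPASEF LC-MS/MS.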

USP46 = USP46 (UniProt P62068)
USP46, sequence (P62068 whole entry): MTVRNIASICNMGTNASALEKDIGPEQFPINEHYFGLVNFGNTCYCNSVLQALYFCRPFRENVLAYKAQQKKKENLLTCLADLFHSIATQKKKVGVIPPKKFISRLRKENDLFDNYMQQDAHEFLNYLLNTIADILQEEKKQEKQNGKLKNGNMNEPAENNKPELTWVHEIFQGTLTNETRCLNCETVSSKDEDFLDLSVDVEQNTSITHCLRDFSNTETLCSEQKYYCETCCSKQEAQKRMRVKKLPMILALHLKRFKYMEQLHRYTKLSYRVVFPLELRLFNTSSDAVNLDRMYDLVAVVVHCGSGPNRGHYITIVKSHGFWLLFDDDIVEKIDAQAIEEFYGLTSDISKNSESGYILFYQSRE
Procedure, shortened: as §1

USP47 = target: T2, USP47 (UniProt Q96K76)
T2 sequence (whole entry): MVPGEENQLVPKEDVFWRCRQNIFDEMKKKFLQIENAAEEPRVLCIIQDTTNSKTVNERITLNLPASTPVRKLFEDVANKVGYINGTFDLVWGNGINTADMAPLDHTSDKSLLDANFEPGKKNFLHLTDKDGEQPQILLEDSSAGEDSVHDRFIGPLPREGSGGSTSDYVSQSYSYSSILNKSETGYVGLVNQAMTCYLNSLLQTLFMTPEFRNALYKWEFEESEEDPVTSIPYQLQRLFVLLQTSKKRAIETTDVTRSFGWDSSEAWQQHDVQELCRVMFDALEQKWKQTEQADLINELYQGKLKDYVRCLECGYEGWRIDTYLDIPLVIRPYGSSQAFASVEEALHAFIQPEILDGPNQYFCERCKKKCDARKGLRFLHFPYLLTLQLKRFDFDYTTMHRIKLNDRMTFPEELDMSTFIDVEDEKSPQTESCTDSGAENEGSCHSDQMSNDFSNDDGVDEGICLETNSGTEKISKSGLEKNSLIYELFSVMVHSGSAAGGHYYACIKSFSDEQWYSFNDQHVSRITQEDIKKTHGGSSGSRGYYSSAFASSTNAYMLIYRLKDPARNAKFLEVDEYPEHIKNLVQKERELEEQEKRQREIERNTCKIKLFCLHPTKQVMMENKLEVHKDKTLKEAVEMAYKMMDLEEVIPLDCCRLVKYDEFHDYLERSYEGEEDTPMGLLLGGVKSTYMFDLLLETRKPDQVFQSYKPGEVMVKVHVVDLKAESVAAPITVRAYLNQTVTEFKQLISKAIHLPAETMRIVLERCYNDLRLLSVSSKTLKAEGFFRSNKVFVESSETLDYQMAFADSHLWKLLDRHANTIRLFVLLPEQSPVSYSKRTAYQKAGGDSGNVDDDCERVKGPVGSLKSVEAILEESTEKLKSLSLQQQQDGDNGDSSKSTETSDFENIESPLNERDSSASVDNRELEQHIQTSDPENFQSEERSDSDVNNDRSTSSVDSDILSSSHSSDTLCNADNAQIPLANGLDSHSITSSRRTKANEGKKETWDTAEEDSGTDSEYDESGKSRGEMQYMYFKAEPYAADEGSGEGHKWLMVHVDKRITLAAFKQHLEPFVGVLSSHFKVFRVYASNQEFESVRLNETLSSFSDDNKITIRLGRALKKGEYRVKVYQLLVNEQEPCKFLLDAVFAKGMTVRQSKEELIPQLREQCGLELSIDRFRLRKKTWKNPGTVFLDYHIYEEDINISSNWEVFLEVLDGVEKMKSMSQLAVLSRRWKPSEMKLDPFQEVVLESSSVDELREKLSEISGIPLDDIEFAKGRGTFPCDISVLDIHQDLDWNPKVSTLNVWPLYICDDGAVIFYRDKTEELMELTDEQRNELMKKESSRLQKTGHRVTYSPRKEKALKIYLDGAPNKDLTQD
Procedure, shortened: as §1

USP48 = target: T3, USP48 (UniProt Q86UV5)
T3 sequence (whole entry): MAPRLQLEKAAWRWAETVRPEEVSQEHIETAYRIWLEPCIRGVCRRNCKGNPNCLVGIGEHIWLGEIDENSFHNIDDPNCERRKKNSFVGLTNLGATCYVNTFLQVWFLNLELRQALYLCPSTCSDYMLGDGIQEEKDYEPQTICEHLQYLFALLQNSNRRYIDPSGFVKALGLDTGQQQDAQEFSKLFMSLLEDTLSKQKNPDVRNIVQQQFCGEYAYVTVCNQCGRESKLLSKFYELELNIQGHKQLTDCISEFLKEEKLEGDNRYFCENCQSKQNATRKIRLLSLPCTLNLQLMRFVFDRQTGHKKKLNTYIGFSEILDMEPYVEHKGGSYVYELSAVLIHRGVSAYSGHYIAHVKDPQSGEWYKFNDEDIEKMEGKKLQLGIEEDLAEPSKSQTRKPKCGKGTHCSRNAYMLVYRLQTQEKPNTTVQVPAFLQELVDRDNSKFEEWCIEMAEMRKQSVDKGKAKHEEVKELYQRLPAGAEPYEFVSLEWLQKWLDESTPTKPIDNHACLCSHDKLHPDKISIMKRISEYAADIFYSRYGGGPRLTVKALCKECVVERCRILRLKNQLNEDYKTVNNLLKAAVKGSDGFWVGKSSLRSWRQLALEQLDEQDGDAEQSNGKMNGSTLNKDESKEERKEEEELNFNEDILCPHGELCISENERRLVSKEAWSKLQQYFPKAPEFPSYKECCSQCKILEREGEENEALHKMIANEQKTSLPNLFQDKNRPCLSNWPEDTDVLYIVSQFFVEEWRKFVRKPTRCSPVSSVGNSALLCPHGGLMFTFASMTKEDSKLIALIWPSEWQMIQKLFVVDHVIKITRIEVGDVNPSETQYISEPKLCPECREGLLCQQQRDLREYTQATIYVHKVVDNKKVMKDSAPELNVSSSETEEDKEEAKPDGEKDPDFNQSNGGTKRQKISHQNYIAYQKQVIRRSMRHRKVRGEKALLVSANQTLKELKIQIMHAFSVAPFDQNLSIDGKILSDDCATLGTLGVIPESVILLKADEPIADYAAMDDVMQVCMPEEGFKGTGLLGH
Procedure, shortened: as §1

USP5 = target: T4, USP5 (UniProt P45974)
T4 sequence (whole entry): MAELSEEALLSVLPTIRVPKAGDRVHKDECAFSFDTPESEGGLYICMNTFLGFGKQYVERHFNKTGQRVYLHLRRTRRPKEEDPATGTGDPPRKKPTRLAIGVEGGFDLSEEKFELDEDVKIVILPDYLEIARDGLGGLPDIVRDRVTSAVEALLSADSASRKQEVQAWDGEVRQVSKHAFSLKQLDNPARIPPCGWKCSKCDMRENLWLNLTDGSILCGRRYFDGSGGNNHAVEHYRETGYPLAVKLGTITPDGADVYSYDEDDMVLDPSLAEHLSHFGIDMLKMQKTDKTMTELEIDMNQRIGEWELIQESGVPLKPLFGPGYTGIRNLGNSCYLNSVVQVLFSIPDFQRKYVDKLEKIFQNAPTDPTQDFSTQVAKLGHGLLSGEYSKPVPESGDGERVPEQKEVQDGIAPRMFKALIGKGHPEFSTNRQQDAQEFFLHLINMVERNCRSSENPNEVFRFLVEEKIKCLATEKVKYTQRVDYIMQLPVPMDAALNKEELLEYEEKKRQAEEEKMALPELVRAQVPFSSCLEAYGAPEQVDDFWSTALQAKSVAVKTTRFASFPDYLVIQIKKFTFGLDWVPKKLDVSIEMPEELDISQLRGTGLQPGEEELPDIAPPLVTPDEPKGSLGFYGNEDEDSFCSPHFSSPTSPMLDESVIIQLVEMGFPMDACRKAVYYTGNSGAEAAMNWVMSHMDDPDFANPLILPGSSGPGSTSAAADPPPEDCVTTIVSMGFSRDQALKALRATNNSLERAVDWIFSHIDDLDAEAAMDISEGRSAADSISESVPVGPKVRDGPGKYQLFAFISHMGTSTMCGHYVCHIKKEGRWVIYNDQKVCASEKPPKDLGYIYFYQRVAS
Procedure, shortened: as §1

USP54 = USP54 (UniProt Q70EL1)
USP54, sequence (Q70EL1 whole entry): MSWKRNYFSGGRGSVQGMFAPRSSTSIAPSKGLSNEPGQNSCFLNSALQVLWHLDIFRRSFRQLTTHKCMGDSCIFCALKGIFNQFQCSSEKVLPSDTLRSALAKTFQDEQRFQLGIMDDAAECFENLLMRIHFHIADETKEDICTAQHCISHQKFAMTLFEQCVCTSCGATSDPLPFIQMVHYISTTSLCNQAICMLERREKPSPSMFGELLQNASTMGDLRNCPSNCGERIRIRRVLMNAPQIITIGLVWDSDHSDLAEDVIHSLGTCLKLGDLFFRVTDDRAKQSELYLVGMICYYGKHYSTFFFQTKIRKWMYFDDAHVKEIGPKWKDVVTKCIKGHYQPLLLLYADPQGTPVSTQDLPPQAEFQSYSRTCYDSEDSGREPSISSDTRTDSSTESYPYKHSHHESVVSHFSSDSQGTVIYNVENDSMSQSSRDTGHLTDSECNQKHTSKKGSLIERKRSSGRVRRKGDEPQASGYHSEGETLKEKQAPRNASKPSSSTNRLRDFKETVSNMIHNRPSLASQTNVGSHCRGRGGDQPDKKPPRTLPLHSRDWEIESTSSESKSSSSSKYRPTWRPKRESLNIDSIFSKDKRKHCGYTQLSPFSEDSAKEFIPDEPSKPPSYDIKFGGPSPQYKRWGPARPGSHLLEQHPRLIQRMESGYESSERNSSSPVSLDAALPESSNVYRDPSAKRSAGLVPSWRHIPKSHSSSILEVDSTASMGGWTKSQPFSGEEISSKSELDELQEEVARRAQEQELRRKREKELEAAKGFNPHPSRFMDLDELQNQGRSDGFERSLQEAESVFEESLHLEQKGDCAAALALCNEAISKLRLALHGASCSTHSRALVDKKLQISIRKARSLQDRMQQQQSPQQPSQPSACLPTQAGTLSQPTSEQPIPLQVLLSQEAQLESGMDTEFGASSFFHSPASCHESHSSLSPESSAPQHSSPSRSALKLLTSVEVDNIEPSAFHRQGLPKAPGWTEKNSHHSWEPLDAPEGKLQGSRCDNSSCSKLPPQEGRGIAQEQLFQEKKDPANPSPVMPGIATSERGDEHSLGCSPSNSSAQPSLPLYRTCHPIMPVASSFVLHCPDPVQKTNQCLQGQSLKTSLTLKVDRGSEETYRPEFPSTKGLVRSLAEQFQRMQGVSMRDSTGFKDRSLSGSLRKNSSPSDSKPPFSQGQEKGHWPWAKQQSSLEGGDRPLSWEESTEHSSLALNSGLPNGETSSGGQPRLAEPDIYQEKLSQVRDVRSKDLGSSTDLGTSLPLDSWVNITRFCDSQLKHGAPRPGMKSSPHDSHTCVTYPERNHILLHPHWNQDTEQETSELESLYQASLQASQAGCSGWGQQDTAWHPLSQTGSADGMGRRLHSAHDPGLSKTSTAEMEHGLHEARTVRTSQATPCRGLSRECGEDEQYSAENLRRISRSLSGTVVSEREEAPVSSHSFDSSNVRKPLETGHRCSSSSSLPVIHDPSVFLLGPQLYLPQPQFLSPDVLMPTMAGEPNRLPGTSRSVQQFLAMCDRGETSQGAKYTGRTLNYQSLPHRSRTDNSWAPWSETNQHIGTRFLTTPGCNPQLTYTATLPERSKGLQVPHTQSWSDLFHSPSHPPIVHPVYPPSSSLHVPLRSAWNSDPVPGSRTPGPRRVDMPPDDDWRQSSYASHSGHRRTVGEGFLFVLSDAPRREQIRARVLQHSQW
Procedure, shortened: as §1

USP7 = USP7 (UniProt Q93009)
USP7, sequence (Q93009 whole entry, looked up): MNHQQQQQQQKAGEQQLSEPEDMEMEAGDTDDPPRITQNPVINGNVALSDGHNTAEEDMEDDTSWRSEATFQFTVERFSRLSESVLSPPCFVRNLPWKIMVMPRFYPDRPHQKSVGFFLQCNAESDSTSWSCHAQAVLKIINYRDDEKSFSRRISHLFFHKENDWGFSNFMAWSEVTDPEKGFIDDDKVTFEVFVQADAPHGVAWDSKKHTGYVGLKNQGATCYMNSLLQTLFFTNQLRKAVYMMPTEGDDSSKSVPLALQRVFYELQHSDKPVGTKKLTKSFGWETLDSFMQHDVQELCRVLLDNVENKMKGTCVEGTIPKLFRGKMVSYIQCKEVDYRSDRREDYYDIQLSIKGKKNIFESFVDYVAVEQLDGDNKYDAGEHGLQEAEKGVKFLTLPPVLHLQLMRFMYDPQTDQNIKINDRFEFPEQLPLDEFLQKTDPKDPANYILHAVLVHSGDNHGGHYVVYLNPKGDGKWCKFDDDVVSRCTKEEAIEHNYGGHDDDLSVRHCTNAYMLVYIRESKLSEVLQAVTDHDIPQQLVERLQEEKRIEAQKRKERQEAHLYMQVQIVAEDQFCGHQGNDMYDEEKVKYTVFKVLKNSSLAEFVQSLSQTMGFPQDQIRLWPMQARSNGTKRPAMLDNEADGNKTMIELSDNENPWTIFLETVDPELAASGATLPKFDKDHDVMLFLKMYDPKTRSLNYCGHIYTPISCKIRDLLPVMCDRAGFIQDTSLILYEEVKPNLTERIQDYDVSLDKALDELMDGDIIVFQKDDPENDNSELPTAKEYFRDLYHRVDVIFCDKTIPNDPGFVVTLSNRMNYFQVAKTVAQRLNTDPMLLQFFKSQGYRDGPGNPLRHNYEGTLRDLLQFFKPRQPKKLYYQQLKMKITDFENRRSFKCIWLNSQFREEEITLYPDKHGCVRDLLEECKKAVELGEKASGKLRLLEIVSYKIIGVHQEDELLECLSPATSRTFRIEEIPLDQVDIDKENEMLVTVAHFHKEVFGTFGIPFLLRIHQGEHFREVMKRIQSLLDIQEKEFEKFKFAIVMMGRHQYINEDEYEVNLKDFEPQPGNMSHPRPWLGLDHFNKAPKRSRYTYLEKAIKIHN
Procedure, shortened: as §1

USP8 = target: T5, USP8 (UniProt P40818)
T5 sequence (whole entry): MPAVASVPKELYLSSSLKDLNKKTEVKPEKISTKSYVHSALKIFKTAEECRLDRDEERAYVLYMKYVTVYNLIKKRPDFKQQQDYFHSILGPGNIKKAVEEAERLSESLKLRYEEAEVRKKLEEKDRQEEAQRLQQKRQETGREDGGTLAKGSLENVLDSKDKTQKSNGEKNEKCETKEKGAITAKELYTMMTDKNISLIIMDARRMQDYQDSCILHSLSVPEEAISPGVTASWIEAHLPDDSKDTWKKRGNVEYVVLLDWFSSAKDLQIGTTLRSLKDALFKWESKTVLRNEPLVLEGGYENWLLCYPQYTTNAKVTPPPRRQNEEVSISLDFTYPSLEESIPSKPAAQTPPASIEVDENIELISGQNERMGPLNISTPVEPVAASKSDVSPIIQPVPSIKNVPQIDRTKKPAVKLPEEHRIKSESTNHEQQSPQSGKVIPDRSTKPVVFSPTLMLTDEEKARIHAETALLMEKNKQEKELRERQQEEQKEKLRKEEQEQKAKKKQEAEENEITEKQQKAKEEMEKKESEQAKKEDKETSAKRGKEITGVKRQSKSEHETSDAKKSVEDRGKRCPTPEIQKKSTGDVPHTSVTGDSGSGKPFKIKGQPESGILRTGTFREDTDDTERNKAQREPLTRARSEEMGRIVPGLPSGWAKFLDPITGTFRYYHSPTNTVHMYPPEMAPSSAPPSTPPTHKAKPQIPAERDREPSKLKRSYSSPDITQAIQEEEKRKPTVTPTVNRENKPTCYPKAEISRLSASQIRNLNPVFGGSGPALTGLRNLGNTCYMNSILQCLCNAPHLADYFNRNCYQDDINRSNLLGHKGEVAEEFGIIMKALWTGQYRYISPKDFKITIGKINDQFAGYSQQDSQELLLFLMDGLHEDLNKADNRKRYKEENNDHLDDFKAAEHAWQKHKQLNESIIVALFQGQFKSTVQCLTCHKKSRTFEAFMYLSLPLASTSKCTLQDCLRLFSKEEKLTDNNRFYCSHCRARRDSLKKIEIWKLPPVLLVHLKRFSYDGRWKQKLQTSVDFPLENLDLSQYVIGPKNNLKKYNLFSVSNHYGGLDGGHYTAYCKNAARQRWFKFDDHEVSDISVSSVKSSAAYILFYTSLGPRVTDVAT
Procedure, shortened: as §1

USP9X = USP9X (UniProt Q93008)
Procedure, shortened: as §1

UniProt O00487 = target: UniProt O00487
UniProt O00487, sequence (O00487 whole entry): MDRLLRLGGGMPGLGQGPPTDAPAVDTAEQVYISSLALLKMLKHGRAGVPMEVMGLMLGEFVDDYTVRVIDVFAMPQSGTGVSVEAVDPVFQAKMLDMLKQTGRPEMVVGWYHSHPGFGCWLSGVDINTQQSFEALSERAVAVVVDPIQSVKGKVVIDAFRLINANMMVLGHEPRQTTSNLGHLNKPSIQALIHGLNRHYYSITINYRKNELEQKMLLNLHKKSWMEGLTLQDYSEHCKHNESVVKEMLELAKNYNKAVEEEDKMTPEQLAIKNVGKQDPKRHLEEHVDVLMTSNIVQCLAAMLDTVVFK
Procedure, shortened: as §1

Measured: log2 ratio of Biotin-Ahx-Ub-VS probe labelling

O=C(CCl)N1CCC(C(=O)N2CCCC2)CC1
inactive: USP42 -0.161 | USP46 0.0393 | USP47 -0.0567 | USP48 0.126 | USP5 -0.266 | USP54 -0.159 | USP7 -0.543 | USP8 -0.0342 | USP9X -0.0236 | UniProt O00487 -0.108
